PubChem BioAssay
Active and inactive are the calls of the source.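 Rule for the calls, unless noted: active = fluorescence slope higher than the sample average by over 3 SD (cut at about -0.22 in these data, passing the limit was not always enough); inactive = the rest.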

What was measured:
[1] = inhibitors of TNFa-induced NFkB p65 translocation, primary screen, imaging, HUVEC, MLSMR starter and 10KST1 sets (AID 438;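 active = inhibition above 20% together with a positive visual image hit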;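 note: compound added about 3h40 before a 20 min TNFalpha stimulation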;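 for inhibition: signal is the nuclear over cytoplasmic p65 intensity ratio per well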); conditions: HUVEC TNFa-induced p65 nuclear translocation; cell count: measured here: nuclei count (cytotoxicity indicator), at 2.08 µM; inhibition: at 2 µM, stronger effect = higher value, 0% TNFa-plus-vehicle, 100% no-TNFa wells
[2] = inhibitors of mutant huntingtin aggregation, primary screen, imaging, exon1htt(103Q)mCFP cells, high-content imaging (AID 483;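 active = visual image review flags a hit and inhibition of aggregation exceeds 20%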;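 note: compound exposure lasted 3 days before fixation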;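 for nuclei count: percent of the per-plate median nuclei count of sample wells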); conditions: exon1htt(103Q)mCFP cell line, aggregate imaging, at 2 µM; inhibition of aggregation: stronger effect = higher value; nuclei count: measured here: cell count, toxicity
[3] = inhibitors of E-selectin induction by TNFa, primary screen, imaging, HUVEC, immunofluorescence, MLSMR starter and 10KST1 sets (AID 487;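 active = visually confirmed hit in the image check and inhibition above 20%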;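 for inhibition: signal is fraction of cell area covered by stained E-selectin grains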;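 for nuclei count: 100% = median nuclei count of all wells on the same plate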); conditions: HUVEC TNFalpha-induced E-selectin immunofluorescence imaging, at 2 µM; inhibition: stronger effect = higher value; nuclei count: measured here: cell number, toxicity
[4] = molecular target: Voltage-gated potassium channel subunit beta-2 (Rattus norvegicus) (UniProt P62483); experiment: KvBeta enzyme negative modulators, primary screen, biochemical, NADPH fluorescence (AID 622); conditions: recombinant KvBeta, 4-cyanobenzaldehyde reduction, at 10 µM, stronger effect = higher value;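 note: slope of raw intensity against log time taken from 70 to 1610 s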
Voltage-gated potassium channel subunit beta-2 (Rattus norvegicus), sequence (P62483 whole entry, looked up): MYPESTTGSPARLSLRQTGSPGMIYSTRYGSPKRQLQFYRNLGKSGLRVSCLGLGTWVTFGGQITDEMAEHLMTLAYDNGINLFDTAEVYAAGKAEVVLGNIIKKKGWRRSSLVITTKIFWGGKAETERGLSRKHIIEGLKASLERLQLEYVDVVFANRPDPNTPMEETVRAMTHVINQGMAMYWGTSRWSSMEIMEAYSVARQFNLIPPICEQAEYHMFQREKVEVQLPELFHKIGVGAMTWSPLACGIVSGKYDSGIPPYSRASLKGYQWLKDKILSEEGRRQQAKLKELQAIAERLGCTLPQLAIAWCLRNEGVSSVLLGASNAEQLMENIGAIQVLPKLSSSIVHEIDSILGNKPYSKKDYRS

[5] = molecular target: Voltage-gated potassium channel subunit beta-2 (Rattus norvegicus) (UniProt P62483); experiment: KvBeta positive modulators, primary screen, biochemical, NADPH fluorescence (AID 623;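 active = NADPH fluorescence slope more negative than the mean of all samples by about 3 SD, 99.7% confidence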;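 note: fluorescence intensity change per second fitted from 20 to 320 s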); conditions: Recombinant KvBeta, NADPH fluorescence decrease slope, 10 min; at 10 µM; stronger effect = lower value
[6] = molecular target: Alpha-2C adrenergic receptor (Homo sapiens) (UniProt P18825); experiment: modulators of alpha2C/GIRK thallium flux, primary screen, cell-based, HEK293 alpha2C/GIRK1/2 (AID 624;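 active = fluorescence slope after compound addition differing from the mean of all screened samples at 99.7% confidence, in either direction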;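 note: slope of fluorescence ratio to pre-addition baseline per second over 15 to 24 s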); conditions: thallium flux BTC fluorescence, at 10 µM, actives lie on both sides
Alpha-2C adrenergic receptor (Homo sapiens), sequence (P18825 whole entry, looked up): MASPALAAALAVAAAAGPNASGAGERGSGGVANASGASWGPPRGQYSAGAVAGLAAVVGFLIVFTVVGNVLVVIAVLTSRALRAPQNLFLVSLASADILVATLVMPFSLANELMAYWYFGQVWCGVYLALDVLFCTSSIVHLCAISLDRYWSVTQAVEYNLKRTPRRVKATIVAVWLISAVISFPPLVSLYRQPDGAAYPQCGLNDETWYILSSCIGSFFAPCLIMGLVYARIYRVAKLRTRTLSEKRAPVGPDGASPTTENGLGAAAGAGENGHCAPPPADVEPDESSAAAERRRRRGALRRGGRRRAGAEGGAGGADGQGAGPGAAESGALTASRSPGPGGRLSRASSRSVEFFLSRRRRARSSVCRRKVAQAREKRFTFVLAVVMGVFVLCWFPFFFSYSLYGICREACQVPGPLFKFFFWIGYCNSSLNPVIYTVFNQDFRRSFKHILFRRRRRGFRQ

[7] = inhibitors of Sendai virus-induced IRF3 signaling, primary screen, TLR/RLR signaling modifier project, cell-based, Sendai virus stimulus, luciferase, 10K MLSCN set (AID 602276;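 active = inhibition at or above 50% at 10 µM; inactive = inhibition below 50%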;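 note: firefly luciferase from ISG56 promoter only with Renilla not read in this screen; 0% = Sendai virus plus DMSO and 100% = medium plus DMSO without virus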); conditions: HEK293 RL24 IRF3 luciferase reporter, at 10 µM, stronger effect = higher value
[8] = inhibitors of poly I:C-induced TLR3 signaling, primary screen, cell-based, poly I:C stimulus, luciferase, 10K MLSCN set (AID 602277;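 active = inhibition of the reporter signal at or above 50%; inactive = inhibition below 50%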); conditions: HEK293-TLR3 RL24 IRF3 luciferase reporter, at 10 µM, stronger effect = higher value

Row | SMILES | cell count [1] | inhibition [1] | inhibition of aggregation [2] | nuclei count [2] [%] | inhibition [3] | nuclei count [3] [%] | fluorescence slope [4] | NADPH fluorescence slope [5] | slope [6] | inhibition [7] | inhibition [8]
1 | O=C(CCCCn1c(=O)c2ccccc2n(Cc2ccc(Cl)cc2)c1=O)NCc1ccco1 | 613 | -7.3% (inactive) | -8.5% (inactive) | 81.8 | -95.8% (inactive) | 110 | -0.466 (inactive) | -1.3e-05 (inactive) | 0.00636 (inactive) | 45.2% (inactive) | 33.2% (inactive)
2 | CC1(c2ccc(Cl)cc2)NC(=O)N(CC(=O)NC(=O)NCc2ccco2)C1=O (stereo not drawn) | 482 | 2.9% (inactive) | -25.8% (inactive) | 102 | -48.5% (inactive) | 110 | -0.399 (inactive) | -4.4e-05 (inactive) | 0.00253 (inactive) | 14.9% (inactive) | 18.4% (inactive)
3 | CCCNC(=O)CS(=O)(=O)Cc1nc(-c2cccc(OC)c2)oc1C | 781 | 3.5% (inactive) | 12.5% (inactive) | 99.7 | -52% (inactive) | 127 | -0.543 (inactive) | 4.4e-05 (inactive) | 0.007 (inactive) | 9.03% (inactive) | -7.6% (inactive)
4 | CSc1nc(C)cc(OCC(=O)N2CCOCC2)n1 | 262 | -7.5% (inactive) | 25.5% (inactive) | 104 | -37.5% (inactive) | 95 | -0.451 (inactive) | -3.8e-05 (inactive) | 0.00307 (inactive) | 7.52% (inactive) | 23.9% (inactive)
5 | Cc1ccc(S(=O)(=O)N2C(=O)CCC2C(=O)Nc2ccc3c(c2)OCCO3)cc1 (stereo not drawn) | 430 | 3.8% (inactive) | -9.4% (inactive) | 101 | -32.2% (inactive) | 102 | -0.446 (inactive) | -2.2e-05 (inactive) | 0.00315 (inactive) | 10.3% (inactive) | 27.4% (inactive)
6 | Cc1nc2sc(C(c3ccccc3)N3CCN(c4ccccc4F)CC3)c(O)n2n1 (stereo not drawn) | 305 | -1% (inactive) | -6.7% (inactive) | 83.6 | 8.6% (inactive) | 91.8 | -0.437 (inactive) | 0.000106 (inactive) | 0.00618 (inactive) | 5.03% (inactive) | 5.62% (inactive)
7 | Cc1c(NC(=O)CCc2ccc(S(=O)(=O)N3CCOCC3)cc2)c(=O)n(-c2ccccc2)n1C | 575 | 4.1% (inactive) | -26.2% (inactive) | 119 | -86.1% (inactive) | 112 | -0.527 (inactive) | -1.9e-05 (inactive) | 0.00736 (inactive) | -8.63% (inactive) | 5.48% (inactive)
8 | O=C(C1CCCN(S(=O)(=O)c2cccc3nonc23)C1)N1CCC(Cc2ccccc2)CC1 (stereo not drawn) | 385 | -11.2% (inactive) | 3% (inactive) | 101 | 24.5% (inactive) | 59.6 | -0.304 (inactive) | -1e-05 (inactive) | 0.00394 (inactive) | 7.74% (inactive) | 25.7% (inactive)
9 | Cc1cc(OCC(=O)N2CCCC2)cc(C)c1Cl | 633 | 6.6% (inactive) | 3.4% (inactive) | 95 | -128% (inactive) | 99.5 | -0.601 (inactive) | -7.6e-05 (inactive) | 0.00573 (inactive) | 4.42% (inactive) | -0.933% (inactive)
10 | CCCCP(=O)(CCCC)Cc1ccccc1O | 363 | -1.6% (inactive) | 0.1% (inactive) | 91.9 | -39.4% (inactive) | 97.4 | -0.474 (inactive) | -0.000131 (inactive) | 0.00605 (inactive) | -4.65% (inactive) | 9.82% (inactive)
11 | CN(C)CCCN1C(=O)C(=O)/C(=C(/O)c2ccncc2)C1c1cccc(Br)c1 (stereo not drawn) | 245 | -2.8% (inactive) | -9.4% (inactive) | 94.1 | 1.2% (inactive) | 103 | -0.612 (inactive) | -7.1e-05 (inactive) | 0.00373 (inactive) | -6.87% (inactive) | -3.17% (inactive)
12 | CC(C)c1nccn1S(=O)(=O)c1cc(Cl)ccc1Cl | 582 | -11.9% (inactive) | 6.2% (inactive) | 110 | 20.8% (inactive) | 122 | -0.422 (inactive) | -4.2e-05 (inactive) | 0.0045 (inactive) | 8.92% (inactive) | 31% (inactive)
13 | COc1ccc(C2C(C(=O)N3CCC(C)CC3)c3ccccc3C(=O)N2C)cc1 (stereo not drawn) | 475 | -3.8% (inactive) | 12.4% (inactive) | 91.5 | -17.4% (inactive) | 101 | -0.54 (inactive) | -1.3e-05 (inactive) | 0.00505 (inactive) | -9.25% (inactive) | 12.2% (inactive)
14 | CSCCC(NC(=O)c1occc1C)C(=O)O (stereo not drawn) | 361 | 4% (inactive) | -17.4% (inactive) | 108 | -91.1% (inactive) | 149 | -0.351 (inactive) | -6.3e-05 (inactive) | 0.00359 (inactive) | 7.31% (inactive) | 21.8% (inactive)
15 | Cc1ccc(S(=O)(=O)N2CCOCC(=O)NCCOCCNC(=O)COCC2)cc1 | 592 | 2.1% (inactive) | -15.3% (inactive) | 116 | -89.9% (inactive) | 108 | -0.622 (inactive) | -2.4e-05 (inactive) | 0.00426 (inactive) | 9.52% (inactive) | 9.55% (inactive)
16 | Cc1cc(C(=O)OCC(=O)N2c3ccccc3CC2C)c(C)o1 (stereo not drawn) | 733 | -9.6% (inactive) | 3.2% (inactive) | 85.1 | -49.5% (inactive) | 111 | -0.425 (inactive) | 2.6e-05 (inactive) | 0.00532 (inactive) | -14.2% (inactive) | -2.49% (inactive)
17 | CCOC(=O)Cc1cc(=O)n2[nH]c(C)c(-c3ccc(OC)cc3)c2n1 | 652 | -0.3% (inactive) | 19.2% (inactive) | 94 | 0.6% (inactive) | 102 | -0.301 (inactive) | 1.1e-05 (inactive) | 0.00404 (inactive) | 14.2% (inactive) | 22.5% (inactive)
18 | CCC(C(=O)N1CCc2cc(OC)c(OC)cc2C1)c1ccccc1 (stereo not drawn) | 598 | 5% (inactive) | -8.2% (inactive) | 88.6 | 11.7% (inactive) | 103 | -0.478 (inactive) | 5.9e-06 (inactive) | 0.00474 (inactive) | 3.51% (inactive) | 6.78% (inactive)
19 | C=CCOC(=O)CCC(=O)Nc1cc(OC)nc(OC)n1 | 653 | -12.9% (inactive) | -1.7% (inactive) | 109 | -0.8% (inactive) | 116 | -0.422 (inactive) | -4.9e-06 (inactive) | 0.00745 (inactive) | 12.4% (inactive) | 19.2% (inactive)
20 | CCOc1ccc(NC(=O)CSc2nccn2C)cc1 | 309 | 15.3% (inactive) | 3.1% (inactive) | 106 | -28.1% (inactive) | 114 | -0.28 (inactive) | 1e-05 (inactive) | 0.00367 (inactive) | -18.3% (inactive) | -80.7% (inactive)
21 | Cn1cccc1Cc1nnc(SCC(=O)NCc2ccc(F)cc2)n1-c1ccc(F)cc1 | 767 | -7.4% (inactive) | 20% (inactive) | 139 | -56.2% (inactive) | 116 | -0.579 (inactive) | 8.6e-06 (inactive) | 0.00663 (inactive) | -4.39% (inactive) | 9.66% (inactive)
22 | Cc1cccc2sc(NC(=O)CN(C)S(=O)(=O)c3cccs3)nc12 | 601 | -25.8% (inactive) | -7% (inactive) | 114 | -1.7% (inactive) | 103 | -0.432 (inactive) | 1e-05 (inactive) | 0.00346 (inactive) | -1.84% (inactive) | -8.61% (inactive)
23 | CC1=C(C(=O)NCc2ccco2)C2(CCC(C)CC2)OC1=O (stereo not drawn) | 438 | 7.7% (inactive) | 22.4% (inactive) | 62.3 | -20.5% (inactive) | 106 | -0.513 (inactive) | -2.5e-05 (inactive) | 0.00707 (inactive) | 23% (inactive) | 23.3% (inactive)
24 | Cc1nn(C)cc1NC(=O)CCSc1nc(-c2ccco2)cc(C(F)(F)F)n1 | 452 | -13.9% (inactive) | -12.3% (inactive) | 107 | 35.1% (inactive) | 106 | -0.615 (inactive) | -1.6e-06 (inactive) | 0.00399 (inactive) | -8.54% (inactive) | -43.3% (inactive)
25 | COc1ccc(-c2nc(C#N)c(NCCCN(C)C)o2)cc1OC | 713 | -9.1% (inactive) | -8.5% (inactive) | 99.3 | -8.3% (inactive) | 98.4 | -0.222 (active) | -1.8e-06 (inactive) | 0.00305 (inactive) | 1.52% (inactive) | 33.3% (inactive)
26 | CC(CN1CCCCC1)OC(=O)c1ccc(Cl)cc1Cl (stereo not drawn) | 585 | 10.3% (inactive) | -8.8% (inactive) | 87.8 | 9.3% (inactive) | 105 | -0.438 (inactive) | 1.5e-06 (inactive) | 0.00424 (inactive) | -18.5% (inactive) | -15.9% (inactive)
27 | CCCCn1nc(C(=O)N2CCc3ccccc32)c2ccccc2c1=O | 423 | -9% (inactive) | -20.9% (inactive) | 112 | 36.5% (inactive) | 41.8 | -0.473 (inactive) | 2e-05 (inactive) | 0.0045 (inactive) | -1.51% (inactive) | 20.2% (inactive)
28 | Cc1cccc(C)c1NC(=O)CS(=O)CC(=O)NC1CCCc2ccccc21 (stereo not drawn) | 562 | -5.5% (inactive) | -3.7% (inactive) | 62.2 | -73.7% (inactive) | 108 | -0.61 (inactive) | -3e-05 (inactive) | 0.00417 (inactive) | 12.3% (inactive) | 20.9% (inactive)
